Test results as given in PubChem BioAssay (NCATS).
“And” between values parts separate entries of the source, which are not always exact repeats. Equal entries are not always repeated. Inconclusive results are not listed. Some structures have more than one record in an assay (separate samples or runs), and their calls can disagree. The source made the active and inactive calls. Unless noted, the call rests on the fitted dose curve.

Tests used:
[1] = target: Peroxisome proliferator-activated receptor gamma (Homo sapiens) (UniProt P37231); assay: qHTS assay for small molecule antagonists of peroxisome proliferator-activated receptor gamma signaling (AID 588537; active means well fitted inhibition curve with a large enough effect in the signal ratio, with a control signal flat, not every such curve was filed as active; the % refers to the signal ratio;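 further: reporter cells co-stimulated with 50 nM rosiglitazone agonist during compound treatment; % of control where 0% means no effect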)
Method in brief: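 PPAR-gamma-UAS-bla HEK293 cells (3000/well, 1% charcoal/dextran-stripped FBS) were preincubated 6-6.5 h at 37 C, given titrated compounds, then stimulated with 50 nM rosiglitazone for 16 h. Beta-lactamase activity was read with CCF4 dye; IC50 came from Hill fits.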

[2] = qHTS assay for small molecule agonists of retinoid X receptor alpha signaling (AID 588544); settings: HEK293T RXRa-UAS-bla, beta-lactamase reporter, 18 h; 530 nm emission;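 on activation: 0% = DMSO basal wells and 100% = reference agonist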
[3] = target: Retinoic acid receptor RXR-alpha (Homo sapiens) (UniProt P19793); assay: as above
[4] = target: Thyroid hormone receptor beta (Homo sapiens) (UniProt P10828); assay: qHTS assay for small molecule agonists of thyroid hormone receptor beta signaling (AID 588545);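 further: 0% = DMSO only and 100% = 10 nM T3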
Method in brief: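 Stimulation of a TR-driven beta-lactamase reporter was quantified in GripTite HEK 293 cells. Compound series ran for 18 hrs; curves were normalized to T3 and DMSO controls and fitted to yield EC50.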

[5] = qHTS assay for small molecule antagonists of retinoid X receptor alpha signaling (AID 588546; active means well fitted inhibition curve with a large enough effect in the signal ratio, with a control signal flat, not every such curve was filed as active; the % refers to the signal ratio;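 further: cells stimulated with 9-cis-retinoic acid as agonist; on the % scale 0 is the no-effect control and ±100 the full control effect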); settings: HEK293T RXRa-UAS-bla, beta-lactamase ratio, antagonist mode; measured here: W530 green channel, cytotoxicity proxy
Method in brief: (§1)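 Beta-lactamase reporter inhibition, read as CCF4 fluorescence ratio (ex 405, em 460/530 nm) after 2 h at RT. HEK293T UAS-bla cells, 2500/well, were stimulated with 9-cis-RA at 500 or 100 nM final alongside test compound for 18 h at 37 C.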

[6] = target: Retinoic acid receptor RXR-alpha (Homo sapiens) (UniProt P19793); assay: as above; settings: HEK293T RXRa-UAS-bla, beta-lactamase ratio, antagonist mode
Method in brief: as §1

[7] = target: Thyroid hormone receptor beta (Homo sapiens) (UniProt P10828); assay: qHTS assay for small molecule antagonists of thyroid hormone receptor beta signaling (AID 588547; active means well fitted inhibition curve with a large enough effect in the signal ratio, with a control signal flat, not every such curve was filed as active; the % refers to the signal ratio;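 further: cells stimulated with 0.4 nM T3 agonist during compound exposure; series mostly up to about 77 µM; on the % scale 0 is the no-effect control and ±100 the full control effect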); settings: TR-UAS-bla HEK293, beta-lactamase ratio, antagonist mode, 18 h
Method in brief: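 TR-UAS-bla GripTite HEK293 cells in 2% charcoal/dextran FBS medium were preincubated 4 h at 37 C, given compound (0.59 nM to 92 uM) plus 0.4 nM T3 (final) for 18 h, then CCF4 for 2 h at RT; Hill fit gave IC50.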

[8] = target: Voltage-gated inwardly rectifying potassium channel KCNH2 (Homo sapiens) (UniProt Q12809); assay: qHTS Assay for Small Molecule Inhibitors of the Human hERG Channel Activity (AID 588834; active means well fitted curve in the direction sought with a large enough effect; an effect the other way counts as inactive or inconclusive;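 further: lower thallium flux fluorescence means stronger hERG block; nearly all actives have a fitted effect of over 50% in size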; further: potency means the concentration at half of the fitted maximal effect)
Method in brief: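 Kinetic FDSS fluorescence; U2OS + hERG BacMam (~100 virus particles/cell); FluxOR Tl+ flux; ~10 min cpd; AC50 (Hill).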

[9] = target: Luciferin 4-monooxygenase (Photinus pyralis) (UniProt P08659); assay: Biochemical firefly luciferase enzyme assay for NPC (AID 624030; active means well fitted curve in the direction sought with a large enough effect; an effect the other way counts as inactive or inconclusive;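 further: purified P. pyralis luciferase at 10 nM with luciferin and ATP substrate; series mostly up to about 59 µM; 0% = DMSO and -100% = full luciferase inhibition by PTC124 control; nearly all actives have a fitted effect of over 70% in size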)
Method in brief: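 Counter-screen for direct inhibition of the luciferase enzyme by approved-drug library compounds, run at 10 nM enzyme in 50 mM Tris acetate (final). Luminescence was read within 5 min of enzyme-buffer addition and normalized to PTC124 versus DMSO (0%).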

[10] = S16 Schwann cell viability assay (CellTiter-Glo assay) (AID 624031; active means well fitted curve in the direction sought with a large enough effect; an effect the other way counts as inactive or inconclusive;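 further: native untransfected S16 rat Schwann cells; series mostly up to about 58 µM; plate controls were DMSO-treated cells for no effect and cell-free wells for full effect; nearly all actives have a fitted effect of over 70% in size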)
Method in brief: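 Counter-screen for cytotoxicity: parental S16 rat Schwann cells lacking the PMP22 reporters, treated 24 h with compound, viability from cellular ATP by CellTiter-Glo luminescence, normalized to DMSO (0%) and no-cell wells.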

[11] = S16 Schwann cell PMP22 intronic element firefly luciferase assay (AID 624032; active means well fitted curve in the direction sought with a large enough effect; an effect the other way counts as inactive or inconclusive; further: nearly all actives have a fitted effect of over 30% in size; further: potency means the concentration at half of the fitted maximal effect)
Method in brief: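 Rat S16 Schwann cells stably carrying a PMP22 intronic element-driven Fluc reporter were seeded overnight, then exposed to compounds for 24 h at 37 °C. Luminescence was normalized to PTC124 (positive control) and DMSO (0% activity).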

[12] = S16 Schwann cell PMP22 intronic element beta-lactamase assay (AID 624044); further: nearly all actives have a fitted effect of over 15% in size; further: potency means the concentration at half of the fitted maximal effect
Method in brief: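 Rat S16 Schwann cells with beta-Lac driven by a PMP22 intronic element, compound-treated 24 h at 37 °C. LiveBLAzer FRET B/G read: 460 nm normalized to potassium clavulanate vs DMSO; 535 nm FRET as viability; concentration-effect curves classified.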

[13] = qHTS assay for small molecule agonists of the antioxidant response element (ARE) signaling pathway (AID 651741; active means well fitted activation curve with a large enough effect in the signal ratio; the % refers to the signal ratio; further: potency means the concentration at half of the fitted maximal effect; on activation: % of control where 0% means no effect)
Method in brief: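 ARE-bla HepG2 cells (beta-lactamase reporter under ARE control) were plated at 2,000 cells/well, preincubated 5 h at 37 C/5% CO2, then treated with DMSO-dissolved compounds for 16 h at 37 C; LiveBLAzer B/G FRET substrate added, fluorescence read after 2 h at room temperature.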

[14] = target: Vitamin D3 receptor (Homo sapiens) (UniProt P11473); assay: qHTS assay for small molecule antagonists of vitamin D receptor signaling (AID 588541);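 further: receptor activated by calcitriol during compound treatment; series mostly up to about 77 µM; on the % scale 0 is the no-effect control and ±100 the full control effect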
Method in brief: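 VDR-UAS-bla HEK293T cells (2000/well, 2% charcoal-stripped FBS) were treated with titrated compounds plus 1-alpha,25-dihydroxyvitamin D3 (50 nM or 3 nM final) for 16 h at 37 C. CCF4 beta-lactamase fluorescence was read; Hill fits gave IC50.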

[15] = target: Vitamin D3 receptor (Homo sapiens) (UniProt P11473); assay: qHTS assay for small molecule agonists of vitamin D receptor signaling (AID 588543);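 further: 0% = DMSO basal and 100% = reference agonist control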
Method in brief: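 Agonist-mode beta-lactamase reporter: HEK293T VDR-UAS-bla cells in charcoal-stripped 2% FBS, compound series 16 h 37 C, CCF4 2 h RT. EC50 from Hill fit, scaled against DMSO and 50 nM calcitriol control.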

Retinoic acid receptor RXR-alpha (Homo sapiens), sequence (P19793 whole entry, looked up): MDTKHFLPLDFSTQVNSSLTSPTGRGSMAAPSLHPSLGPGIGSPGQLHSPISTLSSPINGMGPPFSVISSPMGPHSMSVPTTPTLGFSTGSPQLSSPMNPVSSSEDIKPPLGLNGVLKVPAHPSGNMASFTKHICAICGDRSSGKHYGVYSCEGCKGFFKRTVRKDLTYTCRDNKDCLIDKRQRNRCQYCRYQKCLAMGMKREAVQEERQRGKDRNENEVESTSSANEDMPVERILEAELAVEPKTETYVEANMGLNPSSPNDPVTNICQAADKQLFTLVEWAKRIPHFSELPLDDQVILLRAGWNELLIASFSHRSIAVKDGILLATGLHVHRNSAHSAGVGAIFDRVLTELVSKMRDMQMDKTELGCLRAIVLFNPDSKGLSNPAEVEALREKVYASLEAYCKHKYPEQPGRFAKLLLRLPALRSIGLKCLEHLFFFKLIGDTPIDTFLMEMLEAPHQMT
Luciferin 4-monooxygenase (Photinus pyralis), sequence (P08659 whole entry, looked up): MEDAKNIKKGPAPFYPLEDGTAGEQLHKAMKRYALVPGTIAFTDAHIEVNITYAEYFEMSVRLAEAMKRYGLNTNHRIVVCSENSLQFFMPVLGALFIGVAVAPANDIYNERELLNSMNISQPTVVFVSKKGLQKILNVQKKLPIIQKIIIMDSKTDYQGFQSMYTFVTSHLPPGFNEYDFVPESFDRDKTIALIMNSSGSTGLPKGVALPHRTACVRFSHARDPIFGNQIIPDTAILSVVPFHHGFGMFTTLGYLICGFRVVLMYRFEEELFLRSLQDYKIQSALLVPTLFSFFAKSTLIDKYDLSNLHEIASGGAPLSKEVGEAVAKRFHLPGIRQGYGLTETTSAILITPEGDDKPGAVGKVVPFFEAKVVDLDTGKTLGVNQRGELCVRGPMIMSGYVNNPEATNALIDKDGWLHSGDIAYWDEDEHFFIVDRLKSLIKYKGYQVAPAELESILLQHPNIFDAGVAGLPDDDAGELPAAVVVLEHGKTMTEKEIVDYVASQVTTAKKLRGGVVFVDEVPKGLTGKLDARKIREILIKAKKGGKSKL
Thyroid hormone receptor beta (Homo sapiens), sequence (P10828 whole entry, looked up): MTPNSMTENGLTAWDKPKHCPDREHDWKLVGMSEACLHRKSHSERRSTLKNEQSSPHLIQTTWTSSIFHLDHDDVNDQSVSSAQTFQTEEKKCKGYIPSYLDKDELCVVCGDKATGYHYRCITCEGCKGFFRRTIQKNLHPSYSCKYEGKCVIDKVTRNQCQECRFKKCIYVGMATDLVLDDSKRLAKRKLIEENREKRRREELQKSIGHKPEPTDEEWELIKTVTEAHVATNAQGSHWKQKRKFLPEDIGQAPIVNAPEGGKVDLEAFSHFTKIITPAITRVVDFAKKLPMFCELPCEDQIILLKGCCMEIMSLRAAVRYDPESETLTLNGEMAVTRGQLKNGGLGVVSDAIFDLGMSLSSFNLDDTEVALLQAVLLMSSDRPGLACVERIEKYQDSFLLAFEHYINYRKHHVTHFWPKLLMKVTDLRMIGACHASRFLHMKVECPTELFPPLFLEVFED
Vitamin D3 receptor (Homo sapiens), sequence (P11473 whole entry, looked up): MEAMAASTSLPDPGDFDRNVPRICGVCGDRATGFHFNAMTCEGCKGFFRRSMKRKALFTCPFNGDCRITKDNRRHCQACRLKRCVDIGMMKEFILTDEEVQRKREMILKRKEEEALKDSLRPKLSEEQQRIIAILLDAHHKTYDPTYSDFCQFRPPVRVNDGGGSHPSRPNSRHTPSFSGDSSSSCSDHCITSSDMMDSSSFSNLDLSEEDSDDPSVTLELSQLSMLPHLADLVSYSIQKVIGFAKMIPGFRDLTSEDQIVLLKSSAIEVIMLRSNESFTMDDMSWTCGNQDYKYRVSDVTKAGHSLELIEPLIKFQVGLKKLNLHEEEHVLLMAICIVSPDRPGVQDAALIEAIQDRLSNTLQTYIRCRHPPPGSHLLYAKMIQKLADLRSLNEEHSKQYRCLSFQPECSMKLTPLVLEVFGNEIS
Peroxisome proliferator-activated receptor gamma (Homo sapiens), sequence (P37231 whole entry, looked up): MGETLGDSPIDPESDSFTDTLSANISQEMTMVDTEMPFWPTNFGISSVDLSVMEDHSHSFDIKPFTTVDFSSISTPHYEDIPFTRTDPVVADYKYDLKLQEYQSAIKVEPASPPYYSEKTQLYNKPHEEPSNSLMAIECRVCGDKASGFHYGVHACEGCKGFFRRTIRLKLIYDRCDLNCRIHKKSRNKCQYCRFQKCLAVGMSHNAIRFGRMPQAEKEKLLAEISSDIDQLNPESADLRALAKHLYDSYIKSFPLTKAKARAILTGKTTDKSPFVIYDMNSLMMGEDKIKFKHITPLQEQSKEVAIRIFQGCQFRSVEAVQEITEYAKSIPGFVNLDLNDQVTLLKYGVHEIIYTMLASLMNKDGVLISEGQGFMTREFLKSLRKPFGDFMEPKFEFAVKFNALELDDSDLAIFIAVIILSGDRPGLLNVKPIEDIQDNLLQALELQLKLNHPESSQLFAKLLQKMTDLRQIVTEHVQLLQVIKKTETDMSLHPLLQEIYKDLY
Voltage-gated inwardly rectifying potassium channel KCNH2 (Homo sapiens), sequence (Q12809 whole entry, looked up): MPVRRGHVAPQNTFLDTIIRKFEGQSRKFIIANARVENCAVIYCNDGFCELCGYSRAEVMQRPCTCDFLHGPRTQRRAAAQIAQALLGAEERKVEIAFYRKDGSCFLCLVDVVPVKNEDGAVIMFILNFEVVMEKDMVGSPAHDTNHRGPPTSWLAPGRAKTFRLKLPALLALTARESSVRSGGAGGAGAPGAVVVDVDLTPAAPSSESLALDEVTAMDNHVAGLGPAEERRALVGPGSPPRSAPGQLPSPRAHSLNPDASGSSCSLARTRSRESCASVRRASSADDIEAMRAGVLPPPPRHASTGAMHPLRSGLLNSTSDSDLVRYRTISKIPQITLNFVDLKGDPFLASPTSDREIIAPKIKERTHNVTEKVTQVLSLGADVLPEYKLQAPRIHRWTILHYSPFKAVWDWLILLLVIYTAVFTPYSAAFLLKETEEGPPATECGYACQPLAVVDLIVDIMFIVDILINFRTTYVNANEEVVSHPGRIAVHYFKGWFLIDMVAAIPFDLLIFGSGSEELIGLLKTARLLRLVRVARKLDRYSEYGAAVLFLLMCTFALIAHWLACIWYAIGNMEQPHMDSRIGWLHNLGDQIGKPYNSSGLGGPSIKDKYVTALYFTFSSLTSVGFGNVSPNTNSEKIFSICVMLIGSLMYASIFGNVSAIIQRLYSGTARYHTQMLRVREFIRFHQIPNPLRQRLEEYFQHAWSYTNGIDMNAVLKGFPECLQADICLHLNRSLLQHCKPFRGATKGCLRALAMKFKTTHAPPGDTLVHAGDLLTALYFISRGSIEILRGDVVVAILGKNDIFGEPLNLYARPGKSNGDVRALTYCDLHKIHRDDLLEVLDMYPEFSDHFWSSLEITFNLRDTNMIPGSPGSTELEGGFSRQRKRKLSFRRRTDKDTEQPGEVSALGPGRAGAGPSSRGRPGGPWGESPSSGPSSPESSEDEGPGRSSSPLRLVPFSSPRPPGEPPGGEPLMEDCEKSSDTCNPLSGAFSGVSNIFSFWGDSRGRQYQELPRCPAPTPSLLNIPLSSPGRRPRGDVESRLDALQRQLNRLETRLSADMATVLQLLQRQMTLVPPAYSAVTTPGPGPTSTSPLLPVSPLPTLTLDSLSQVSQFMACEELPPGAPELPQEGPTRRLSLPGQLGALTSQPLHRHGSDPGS

O=[N+]([O-])c1ccccc1
-18.4%: max response [5]
inactive: Potency [1] | Potency [3] | outcome [4] | max response [6] -0.8% | activity change % (negative = inhibition) [7] -11.4% | Potency [8] | Potency [9] | Potency [10] | Potency [11] | Potency [12] | Potency [13]
-10.6% and -11.5%: max response [2]

O=C/C=C/c1ccccc1
inactive: Potency [1] | Potency [14] | outcome [15] | Potency [3] | outcome [4] | max response [6] 12.1% and 26.2% | activity change % (negative = inhibition) [7] 12.8% and -9.11% | Potency [8] | Potency [10] | Potency [11] | Potency [12]
-5.91% and -8.21%: max response [5]
4.89% and -11.3%: max response [2]

COC1=CC(=O)O[C@@H](/C=C/c2ccccc2)C1
0.406%: max response [5]
inactive: Potency [1] | Potency [14] | outcome [15] | outcome [4] | max response [6] 18.3% | activity change % (negative = inhibition) [7] -5.64% | Potency [8]
active: Potency [13] 5.31 µM

ClCC1CO1 (stereo unspecified)
-12.3%: max response [2]
-5.61%: max response [5]
inactive: Potency [1] | Potency [14] | outcome [15] | Potency [3] | max response [6] -1.88% | activity change % (negative = inhibition) [7] 1.74% | Potency [8] | Potency [10] | Potency [11] | Potency [12]

O=C1C[C@@H]2OCC=C3CN4CC[C@]56c7ccccc7N1[C@H]5[C@H]2[C@H]3C[C@H]46
7.39%: max response [5]
inactive: Potency [1] | outcome [4] | max response [6] -7.88% | activity change % (negative = inhibition) [7] 0.757% | Potency [13]
active: Potency [8] 14.1 µM

O=C1CCO1
-9.31%: max response [5]
-0.599%: max response [2]
inactive: Potency [1] | Potency [14] | outcome [15] | Potency [3] | outcome [4] | max response [6] 14.1% | activity change % (negative = inhibition) [7] 16.1% | Potency [8] | Potency [9] | Potency [10] | Potency [11] | Potency [12]

CC(C)CCON=O
inactive: Potency [1] | Potency [14] | outcome [15] | Potency [3] | outcome [4] | activity change % (negative = inhibition) [7] -6.62% | Potency [8] | Potency [9] | Potency [10] | Potency [11] | Potency [12]
4.6%: max response [2]

COc1ccc2c(c1OC)C(=O)OC2C1c2cc3c(cc2CCN1C)OCO3 (stereo unspecified)
-2.26%: max response [5]
inactive: Potency [1] | Potency [3] | outcome [4] | max response [6] 20.7% | activity change % (negative = inhibition) [7] -14.3% | Potency [13]
15.8 µM (active) and inactive: Potency [8]
0.13%: max response [2]

O=[N+]([O-])c1ccc(F)c([N+](=O)[O-])c1
-4.46%: max response [5]
inactive: Potency [14] | outcome [15] | max response [6] 1.55% | activity change % (negative = inhibition) [7] 5.42% | Potency [8] | Potency [9] | Potency [10] | Potency [11]
active: Potency [13] 42.2 µM

O=C1C2CC=CCC2C(=O)N1SC(Cl)(Cl)Cl (stereo unspecified)
inactive: outcome [15] | outcome [4] | max response [6] 15%
active: Potency [8] 25.1 µM and 28.2 µM | Potency [11] 12.8 µM | Potency [12] 22.4 µM
-2.91%: max response [5]
